Inconclusive results are not listed. A number with no mark means an inactive call. Calls of active or inactive are those of the source. Calls come from the whole dose curve; as a rule, active = well fitted inhibition curve with a large enough effect; inconclusive = small, poorly fitted or top-dose-only effect; inactive = no such curve, though single readings can be large or run the other way.
Assay: Primary qHTS for inhibitors of nuclear receptor binding SET domain protein 2 (NSD2) in an RCH-ACV wild type WT cells (2C) (AID 1645877); note: nearly all actives have a fitted effect of over 70% in size
Details: RCH-ACV (leukaemia line) NSD2 WT (2C) viability, CellTiter-Glo, 72 h; series mostly up to 44.9 µM; activity change, negative = cell killing: at the top concentration
% is set by controls: 0 for no effect and ±100 for the full control effect; potency is the fitted concentration of half-maximal effect.

SMILES	activity change, negative = cell killing [%]	Potency	outcome
Nc1nc(N)c(-c2ccccc2)s1	7.29		
CN1CCN(c2cc3c(cc2F)c(=O)c(C(=O)O)cn3-c2ccc(F)cc2)CC1		7.5 µM (active)	
O=[N+]([O-])c1cccc(S(=O)(=O)NCCNS(=O)(=O)c2cccc([N+](=O)[O-])c2)c1	-7.37		
CC(=O)Nc1ncc([N+](=O)[O-])s1			inactive
CC1=C(C(=O)O)N2C(=O)[C@@H](NC(=O)[C@H](N)c3ccccc3)[C@H]2SC1	4.43		
O=C(NCCc1c[nH]c2ccccc12)c1cccnc1	-20		
CN(Cc1ccc(C(C)(C)C)cc1)Cc1cccc2ccccc12	3.17		
Cc1ncc(CO)c(C=O)c1O			inactive
CC(C)(C)NC[C@H](O)COc1nsnc1N1CCOCC1	1.39		
CCCCCN=C(N)N/N=C/c1c[nH]c2ccc(OC)cc12		4.73 µM (active)	
Cc1cccc(C)c1NC(=O)CN1CCCCCC1	3.32		
COC(=O)C(c1ccccc1Cl)N1CCc2sccc2C1 (stereo not drawn)	-19.4		
COc1ccc(CN(CCN(C)C)c2ncccn2)cc1	-28.3		
CC(=O)NCCCCCC(=O)O	5.33		
CCN(CC)CCOc1ccc2c(c1)C(=O)c1cc(OCCN(CC)CC)ccc1-2		9.44 µM (active)	
CC(CNC1CCCCC1)OC(=O)c1ccccc1 (stereo not drawn)	-8.91		
CC(C)[C@@H]1CC[C@@H](C)CC1=O	1.03		
CN(C)CCOC(=O)C(c1ccccc1)C1(O)CCCC1 (stereo not drawn)	-12.2		
CC(=O)OCC(=O)[C@H]1CC[C@H]2[C@@H]3CCC4=CC(=O)CC[C@]4(C)[C@H]3CC[C@]12C	-11.8		
CCOCCn1c(N2CCCN(C)CC2)nc2ccccc21	-7.75		
CC(C)Cn1cnc2c1c(=O)n(C)c(=O)n2C	-10.9		
COc1ccc2c(c1)c1c3n2CCN(C)C3=NCC1	6.6		
C#C[C@]1(O)CC[C@H]2[C@@H]3[C@H](C)CC4=C(CCC(=O)C4)[C@H]3CC[C@@]21C		21.1 µM (active)	

Source: PubChem BioAssay (NCATS)
